Active and inactive are the calls of the source. How the source made its calls: active means hit-call score of the fitted dose curve at least 0.9, where 1 is the maximum; inactive means score below 0.9.
test: CCTE_Shafer_MEA_dev_network_spike_duration_std: CCTE's Neural Network Formation Assay for Standard Deviation of Network Spike Duration, Shafer Lab (AID 2284052);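 further: hits are decreases in network spike duration SD versus DMSO vehicle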
Method: CCTE_Shafer_MEA_dev assay is conducted using Axion Biosystems 48 well microelectrode array (MEA) plates and Maestro recording system. Each well of the MEA plate contains a grid of 16 microelectrodes embedded in the culture surface. Electrically active cells, such as neurons, can be cultured over the electrodes, and electrical activity in these cells can be recorded extracellularly. The spontaneous firing of neurons is captured from each electrode on a microsecond timescale providing both temporally and spatially precise data. […] The CCTE_Shafer_MEA_dev assay uses primary cultures of rat cortical neurons. Recordings are made on days post-plating 5, 7, 9 and 12. As these cultures mature over time, neural networks develop functional activity and form cohesive networks in which electrical activity can be highly coordinated. CCTE_Shafer_MEA_dev_network_spike_duration_std is 1 of 19 assay components of the CCTE_Shafer_MEA_dev assay. It measures the standard deviation of the duration of network spikes (temporally-clustered groups of action potential firing across multiple electrodes) during a recording in a microelectrode array (MEA) using Axion Biosystems Maestro 768 channel amplifier with the AxIS adaptive spike detector. To collapse across multiple recordings made on days post-plating 5, 7, 9 and 12, the trapezoidal area-under-the-curve of the component is calculated.Data from the assay component CCTE_Shafer_MEA_dev_network_spike_duration_std was analyzed into 1 assay endpoint. This assay endpoint, CCTE_Shafer_MEA_dev_network_spike_duration_std, was analyzed in the negative analysis fitting direction relative to DMSO as the negative control and baseline of activity. Using a type of functional reporter, gain or loss-of-signal activity can be used to understand electrical activity.
On the day prior to culture, each well was coated thoroughly with 150 uL of 0.05% polyethyleneimine (PEI, Sigma Cat P3143) in 50 mM HEPES (Sigma Cat H7523) at a pH of 8. The plate was incubated at 37C for one hour. PEI was rinsed out with 500 uL of sterile water three times. Plates were stored at 4C until the day of culture. This culture was plated at a seeding density of 1.5 x 10^5 cells/well on a 48-well MEA plate, prepared as described above. Cells were administered via a 25 uL media/laminin ([…]; Sigma Cat L2020-1MG) drop directly onto the microelectrode array, as adding the cells with the laminin results in better attachment than pre-coating with laminin. After 2 hours, an additional 475 uL of cortical media was added and the cells returned to the incubator. Exposure starts at day 0 of plating and is continued over twelve days of network development until the experiment is terminated. Cells are fed with fresh medium on DIV 5 and 9, following the recordings on those days. The entire volume of media in the well is exchanged and any vehicle or compound treatment is renewed. Complete details are found in OP-NHEERL/ISTD/SBB/TJS/2015-03-r0 (available on request, email shafer.tim@epa.gov). Measurement of the electrical activity is non-invasive, and recordings can be made from the same plate over multiple different days of the culture. In cortical neurons, this allows for the measurement of extracellular action potentials over the period during which networks form in the MEA plate.

| SMILES | outcome | AC50 |
| --- | --- | --- |
| FC(F)=C(F)C(F)(F)C(F)(F)C(F)(F)C(F)F | inactive |  |
| O=C(F)C(F)(F)C(F)(F)C(F)(F)C(=O)F | inactive |  |
| CN(CCO)S(=O)(=O)C(F)(F)C(F)(F)C(F)(F)C(F)(F)C(F)(F)C(F)(F)C(F)(F)C(F)(F)F | inactive |  |
| FCOC(C(F)(F)F)C(F)(F)F | inactive |  |
| CC(C)c1c(C(=O)Nc2ccccc2)c(-c2ccccc2)c(-c2ccc(F)cc2)n1CC[C@@H](O)C[C@@H](O)CC(=O)O |  | 2.68 nM (active) |
| O=C(CC(=O)C(F)(F)C(F)(F)C(F)(F)F)c1cccs1 | inactive |  |
| CN(C)CCOC(c1ccccc1)c1ccccc1 | inactive |  |
| NC(C(F)(F)F)C(F)(F)F | inactive |  |
| O=C(O)C(F)(F)OC(F)(F)C(F)(F)OC(F)(F)C(F)(F)OC(F)(F)C(F)(F)C(F)(F)C(F)(F)F | inactive |  |
| O=C1NS(=O)(=O)c2ccccc21 | inactive |  |
| O=C(CCCN1CCC(O)(c2ccc(Cl)cc2)CC1)c1ccc(F)cc1 |  | 1880 nM (active) |
| COC(=O)C(F)(F)C(F)(F)C(F)(F)F | inactive |  |
| O=C(OC(=O)C(F)(F)C(F)(F)F)C(F)(F)C(F)(F)F | inactive |  |
| C=CC(F)(F)C(F)(F)C(F)(F)C(F)(F)F | inactive |  |
| COC(=O)C(F)(F)C(F)(F)C(F)(F)C(F)(F)C(F)(F)F | inactive |  |
| O=C(O)CCC(F)(F)C(F)(F)C(F)(F)C(F)(F)C(F)(F)F | inactive |  |
| OCC(F)(F)C(F)(F)C(F)(F)C(F)(F)C(F)(F)C(F)(F)C(F)(F)C(F)(F)C(F)(F)C(F)(F)C(F)(F)F | inactive |  |
| O=CC(F)(F)C(F)(F)C(F)(F)F | inactive |  |
| O=P(O)(O)CCC(F)(F)C(F)(F)C(F)(F)C(F)(F)C(F)(F)C(F)(F)F | inactive |  |
| CC(=O)Nc1ccc(O)cc1 | inactive |  |
| O=C(C=C(O)C(F)(F)F)C(F)(F)F | inactive |  |
| O=P(O)(O)CCC(F)(F)C(F)(F)C(F)(F)C(F)(F)C(F)(F)C(F)(F)C(F)(F)C(F)(F)F | inactive |  |
| O=C(F)C(F)(F)C(F)(F)C(F)(F)C(F)F | inactive |  |
| Nc1ccn([C@@H]2O[C@H](CO)[C@@H](O)C2O)c(=O)n1 (stereo partly specified) |  | 239 nM (active) |
| O=CC(F)(F)C(F)(F)C(F)(F)C(F)F | inactive |  |
| CN(Cc1cnc2nc(N)nc(N)c2n1)c1ccc(C(=O)N[C@@H](CCC(=O)O)C(=O)O)cc1 |  | 42.2 nM (active) |

Reference: PubChem BioAssay (EPA / NIEHS)
